Screening results from PubChem BioAssay.
An excerpt weighted towards active compounds, which were near 1.6% of everything screened.
KCNQ2 inh: rat KCNQ2 potassium channel inhibitors, primary screen, cell-based, CHO-K1, FluxOR thallium flux, B-score; B-score at 10 µM; Potassium voltage-gated channel subfamily KQT member 2 (Rattus norvegicus), O88943; hit rate 1.1% among 310,000; AID 2156, 2009; 20 min; stronger effect = lower value;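 active means fluorescence ratio B-score at most minus 3 library SDs, with starting brightness B-score within 2 library SDs, cut at about -5.5 in these data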
KCNQ2 enhance: potentiators of rat KCNQ2 potassium channel | Potassium voltage-gated channel subfamily KQT member 2 (Rattus norvegicus), O88943 | CHO-K1 KCNQ2, FluxOR thallium flux fluorescence; stronger effect = higher value | B-score at 10 µM | hit rate 0.54% among 310,000;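 active means fluorescence ratio B-score at least 3 SD of library B-scores, with initial fluorescence B-score within 3 of them, cut at about 5.3 in these data; same plate scores as AID 2156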;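 further: B-score of peak minus minimum over baseline fluorescence ratio after K+ and Tl+ stimulus; positive B-score means potentiation of KCNQ2 with more thallium influx and brighter signal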
KCNQ2 inh conf: rat KCNQ2 potassium channel inhibitors, confirmation, cell-based, thallium flux | KCNQ2-expressing cells, inhibition; stronger effect = lower value | activity change, negative = inhibition, % at 10 µM | hit rate 57% among 1,000 | shares compounds with KCNQ2 inh
KCNQ1 spec: human KCNQ1 channel inhibition, counter-screen for KCNQ2 inhibitor project, cell-based, FluxOR thallium flux; shares compounds with KCNQ2 inh; KCNQ1-expressing cells, FluxOR thallium flux fluorescence; stronger effect = lower value; activity change, negative = inhibition, % at 10 µM; hit rate 15% among 1,000; AID 493026, 2011;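 active means activity change at least 3 SD of negative controls below their mean in both duplicate wells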;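 further: CHO cells stably transfected with KCNQ1 and depolarized by potassium stimulus; peak minus minimum fluorescence over baseline after thallium addition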
Target sequence (P51787 whole entry, looked up): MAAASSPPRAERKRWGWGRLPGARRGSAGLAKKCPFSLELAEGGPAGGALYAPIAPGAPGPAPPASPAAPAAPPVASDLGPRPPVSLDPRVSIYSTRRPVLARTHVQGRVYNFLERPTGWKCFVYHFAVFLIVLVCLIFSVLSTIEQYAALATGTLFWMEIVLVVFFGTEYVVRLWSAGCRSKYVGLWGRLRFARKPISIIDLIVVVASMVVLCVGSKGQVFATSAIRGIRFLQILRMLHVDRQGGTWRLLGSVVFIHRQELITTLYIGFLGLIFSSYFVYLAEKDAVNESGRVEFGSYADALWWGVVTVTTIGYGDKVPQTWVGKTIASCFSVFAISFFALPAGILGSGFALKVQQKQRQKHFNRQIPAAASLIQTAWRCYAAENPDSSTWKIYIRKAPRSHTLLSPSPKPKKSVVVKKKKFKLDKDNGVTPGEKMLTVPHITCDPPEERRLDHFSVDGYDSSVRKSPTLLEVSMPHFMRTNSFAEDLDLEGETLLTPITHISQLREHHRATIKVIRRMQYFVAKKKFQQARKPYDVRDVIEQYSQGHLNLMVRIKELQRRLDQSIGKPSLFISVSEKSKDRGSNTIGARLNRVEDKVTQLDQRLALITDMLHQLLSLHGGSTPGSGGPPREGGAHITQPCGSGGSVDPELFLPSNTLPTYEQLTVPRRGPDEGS
CHO parental ctr: thallium flux change in parental CHO cells, counter-screen for KCNQ2 inhibitor project | shares compounds with KCNQ2 inh | stronger effect = lower value | activity change, % at 10 µM | hit rate 14% among 1,000 | AID 493029, 2011
KCNQ2 patch conf: rat KCNQ2 channel inhibitors, confirmation, cell-based, automated patch clamp, single concentration; shares compounds with KCNQ2 inh; KCNQ2-expressing cells, automated patch clamp current; calls only at 10 µM; hit rate 49% among 550; AID 588531, 2011
Each line names hits and unclear results; the compound was inactive in the other large screens (follow-up assays come after a bar, where shown). Unless noted, how the calls were made is not given here.

O=[N+]([O-])c1ccc(Sc2ncc3ccccn23)nc1	none
CCOC(=O)c1c(C)[nH]c(C)c1S(=O)(=O)N(C)CC(=O)Nc1ccccc1F	none
Cc1ccc(OCc2nnc(SCC(=O)Nc3cccc4ccccc34)n2-c2ccccc2)cc1	KCNQ2 inh -8.5 | KCNQ2 inh conf inactive | KCNQ1 spec inactive | CHO parental ctr inactive
COc1ccc(S(=O)(=O)N(CC(=O)NCc2ccccn2)Cc2ccccc2)cc1	none (no result: KCNQ2 enhance)
Cc1cccc(NC(=O)CCS(=O)(=O)c2ccc(Br)cc2)c1	none
COc1ccc(/C=N/NC(=O)c2cc3c(ccc4ccccc43)o2)cc1OC	none
Oc1oc(-c2ccccc2)nc1C=Nc1cccc2ccccc12	KCNQ2 inh -8.7 | KCNQ2 inh conf inactive | KCNQ1 spec inactive | CHO parental ctr inactive
Cc1nc2sc(C(N)=O)c(N)c2c2c1CCCC2	none
COC(=O)c1cc(-c2ccc3c(c2)OCO3)nc2ccccc12	none
COc1ccc2c(c1)-c1c(ssc1=S)C(C)(C)N2C(=O)CSC1=NCCS1	none (no result: KCNQ2 enhance)
Cc1cc(C)cc(NC(=O)Nc2ccc3c(c2)N(C)C(=O)CS3)c1	none
O=C(NC1c2ccccc2-c2ccccc21)N1CCCCC1	KCNQ2 inh -6.8 | KCNQ2 inh conf -25% | KCNQ1 spec inactive | CHO parental ctr inactive | KCNQ2 patch conf active
Cc1ccc(N2C(=O)N(CC(=O)Nc3c(C)cc(C)cc3Cl)C(=O)C2C)cc1 (stereo not drawn)	none
COc1cc2cc(C(c3nnnn3C3CCCCC3)N(C)C3CCCCC3)c(=O)[nH]c2cc1OC (stereo not drawn)	KCNQ2 inh -11.1 | KCNQ2 inh conf inactive | KCNQ1 spec inactive | CHO parental ctr inactive
CC(=O)/C(=N\Nc1ccccc1)Oc1ccc(Br)cc1	none (no result: KCNQ2 enhance)
N#CCCN(C(=O)COC(=O)C1=NNC(=O)CC1)c1ccccc1	none
Cc1ccc2c(CN3CCCc4ccccc43)cc(=O)oc2c1C	none (no result: KCNQ2 enhance)
Cc1nc(Sc2ccc(Br)cc2)c(C#N)c(C)c1[N+](=O)[O-]	KCNQ2 inh -7.65 | KCNQ2 inh conf -20.5% | KCNQ1 spec inactive | CHO parental ctr inactive | KCNQ2 patch conf inactive
CN(Cc1c(C(=O)N/N=C/c2cccs2)nnn1-c1nonc1N)c1ccccc1	none (no result: KCNQ2 enhance)
COc1ccc(C(=O)CC(Nc2ccc([N+](=O)[O-])cc2)c2ccc(Cl)cc2)cc1 (stereo not drawn)	KCNQ2 inh -8.1 | KCNQ2 inh conf inactive | KCNQ1 spec inactive | CHO parental ctr inactive
CSc1ccccc1OCc1cc(C(=O)N(C)C(C)c2nc(C)cs2)no1 (stereo not drawn)	none
COc1cc2c(cc1OC)CN(C1CCC(C)CC1)CC2 (stereo not drawn)	none
COc1ccc(CSC(=N)N)cc1[N+](=O)[O-]	none
CC(C)(C)NCCOCCOc1ccccc1-c1ccccc1	none
CCC(C)(C)n1nnnc1C(c1ccc(C)cc1)N(Cc1ccco1)Cc1cccs1 (stereo not drawn)	KCNQ2 inh -9.93 | KCNQ2 inh conf inactive | KCNQ1 spec inactive | CHO parental ctr inactive
CCOC(=O)C1CCN(Cc2cccc(Oc3ccc(Cl)cc3)c2)CC1	none (no result: KCNQ2 enhance)
O=C(CSc1ccc(Cl)cc1)N1CCN(c2c(Cl)cccc2[N+](=O)[O-])CC1	KCNQ2 inh -8.2 | KCNQ2 inh conf inactive | KCNQ1 spec inactive | CHO parental ctr inactive
CCOc1ccc(CNC(=O)Cn2nc(C)c3c(C)n(-c4ccc(C)cc4)nc3c2=O)cc1	none (no result: KCNQ2 enhance)
CS(=O)(=O)N(CC(=O)Nc1ccc(F)cc1F)C1CCCCC1	none
COc1cccc(CN(C(=O)/C=C/c2ccc(Cl)cc2)C2CCS(=O)(=O)C2)c1 (stereo not drawn)	none (no result: KCNQ2 enhance)
Cc1cc(Cc2ccc([N+](=O)[O-])cc2)c(C)cn1	none (no result: KCNQ2 enhance)
Cc1ccc(C)c(N2C(=O)CC(Cc3ccc(Cl)cc3)C2=O)c1 (stereo not drawn)	none (no result: KCNQ2 enhance)
Cc1ccccc1NC(=O)c1c2c(nc3ccccc13)CCC2	KCNQ2 inh -6.9 | KCNQ2 inh conf inactive | KCNQ1 spec inactive | CHO parental ctr inactive
O=C(CCc1nnc2ccc(NCc3ccco3)nn12)Nc1ccc(F)cc1F	none
